Only some compounds are listed: those with a hit (about 5.8% of all), similar ones and a draw of the others.
MCF10A rereplic: DNA re-replication induction in MCF 10a cells; 350,000 compounds, 2.9% hits; MCF 10A DNA re-replication, Hoechst nuclear intensity, 48 h; Potency, µM (top dose mostly 46.1 µM), for inactives: top-dose activity, positive = re-replication, actives largely listed as activators; further: % of control where 0% means no effect; nearly all actives have a fitted effect of over 50% in size
KB-3-1 tox: kills parental KB-3-1 adenocarcinoma cells; KB-3-1 viability, CellTiter-Glo ATP luminescence, 72 h; Potency, µM (series often up to 46.1 µM), hits mostly cytotoxic; 400,000 compounds, 1.4% hits; AID 1347075; further: on the % scale 0 is the no-effect control and ±100 the full control effect; nearly all actives have a fitted effect of over 60% in size
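KB-3-1 cells, DMEM (no phenol red) + 10% FBS; compound by pin transfer, 72 h, 37 °C. Readout: CellTiter-Glo luminescence after 10 min. Data normalized, curve-fitted.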
ALOX12 inh: inhibitors of human 12S-lipoxygenase ALOX12. 580,000 compounds, 1.1% hits. AID 1671190. Potency, µM (highest dose often 108 µM), for inactives: at the top dose activity change, negative = inhibition, actives largely listed as inhibitors. purified 12hLO, xylenol orange hydroperoxide absorbance; further: on the % scale 0 is the no-effect control and ±100 the full control effect
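Hydroperoxide product was detected by ferrous iron/xylenol orange as the 573 to 405 nm absorbance ratio. Arachidonic acid at 40 uM (final) was turned over for 30 min at room temperature by 150 nM human 12hLO, pH 7.0 Hepes buffer, after 15 min compound preincubation.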
KB-V1 cytotox: KB-V1 MDR subline cytotoxicity; KB-V1 MDR cells viability, CellTiter-Glo, 72 h; Potency, µM (highest dose often 46.1 µM), usual class: cytotoxic; 400,000 compounds, 3.4% hits; further: on the % scale 0 is the no-effect control and ±100 the full control effect; nearly all actives have a fitted effect of over 60% in size
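Cytotoxicity toward P-gp-expressing KB-V1 cells was determined as loss of CellTiter-Glo luminescence after 72 h at 37 degrees C. Compounds were tested in quantitative HTS format across a concentration range, with curves fitted to normalized data.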
SW480 rereplic: DNA re-replication induction in SW480 cells; SW480 DNA re-replication, Hoechst DNA content imaging, 48 h; Potency, µM (series often up to 46.1 µM), inactives show top-dose re-replication activation, most hits filed as activators; 340,000 compounds, 1.8% hits; AID 624297; further: % of control where 0% means no effect; nearly all actives have a fitted effect of over 55% in size
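SW480 cells exposed to compounds for 48 hr at 37 C, 5% CO2, then Hoechst-stained 40 min. Nuclear DNA content imaged by fluorescence scanning (405 nm excitation, 500-530 nm emission); re-replication scored as increased high-intensity nuclei.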
PINK1 expr mod: changes PINK1 expression; Potency, µM (top dose mostly 76.6 µM), for inactives: at the highest dose activation (PINK1 increase), most hits filed as activators; 410,000 compounds, 0.2% hits; PINK1 immunofluorescence, high-content cytometry, 24 h; active means well fitted activation curve with a large enough effect; inconclusive means small, poorly fitted or top-dose-only effect; cell line not stated here; further: % of control where 0% means no effect; nearly all actives have a fitted effect of over 65% in size
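Decision-based qHTS: stable cells, 24 h exposure to five compound concentrations, CCCP as control. Fixed cells stained for PINK1 plus nuclear, mitochondrial and cell markers, cytometer read.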
Starred values were filed as active, the others as inactive; i = inactive; ? = inconclusive; . = no result shown; [ ] = dose if it differs, or a comment. Unless noted, the call rests on the fitted dose curve; in most records, active means well fitted curve in the direction sought with a large enough effect; inconclusive means small, poorly fitted or top-dose-only effect, or another doubt; inactive means no such curve, though single readings can be large; an effect the other way counts as inactive or inconclusive. Potency means the concentration at half of the fitted maximal effect.

SMILES | MCF10A rereplic | KB-3-1 tox | ALOX12 inh | KB-V1 cytotox | SW480 rereplic | PINK1 expr mod
Cc1ccccc1NC(=O)Cc1nc(COC(=O)Cc2ccccc2)cs1 | 7% | i | 188% | ? | -15% | -1%
O=C(CNC(=O)OCc1ccccc1)Nc1ccc(Br)cc1C(=O)c1ccccc1Cl | 27% | ? | -3% | 8.2µM* | 7% | -2%
CCN(CC)C(=O)c1ccc(N2C(=O)CCS2(=O)=O)cc1Cl | . | . | -6% | . | . | .
O=C(Nc1ccc(C(F)(F)F)cc1)c1cccn(Cc2ccc3c(c2)OC(F)(F)O3)c1=O | ? | 8.2µM* | 0% | 2.9µM* | -8% | 2%
COc1ccccc1N1CCN(C(=O)[C@H]2CN3CCC2C[C@@H]3Cn2cc(C(C)(C)O)nn2)CC1 (some centres not stated) | . | . | 17% | . | . | .
CCOC(=O)C1=C(N)Oc2cc(C)oc(=O)c2C12C(=O)Nc1ccccc12 (configuration not stated) | . | . | 19% | . | . | .
C[C@]12CCC3C(CCC4=CC(O)CC[C@@]43/C=N/O)C1(O)CCC2C1=CC(=O)OC1 (some centres not stated) | ? | 0.29µM* | 0% | 0.65µM* | 3.7µM* | -1%
Nc1ccccc1C(=O)O | -1% | . | 0%[22.9 µM] | . | -4% | .
Cc1cc(C)cc(N2C(=O)NC(=O)/C(=C\C=C\c3ccco3)C2=O)c1 | 13µM* | ? | ? | 23µM* | ? | -1%
CS(=O)(=O)N1CCC2(C1)N=C(c1cccnc1)C(=O)N2 (configuration not stated) | . | . | 26%[176 µM] | . | . | .
CCn1nccc1C(=O)N1[C@H]2CC[C@@H]1c1cnc(-c3ccccc3)nc1C2 | . | . | -3% | . | . | .
C[C@H]1C[C@@H](C)C(=O)[C@@H]([C@H](O)CC2CC(=O)NC(=O)C2)C1 | 4.6µM* | 3.3µM* | 18% | ? | ? | -1%
CC1=CC(=C2C(=O)NC(=S)NC2=O)C=C(C(F)(F)F)N1Cc1ccccc1 | 3.3µM* | 2.6µM* | ? | 12µM* | 3.7µM* | 4%
COc1ccc(CN2Cc3cnnn3-c3ccccc3C2C#N)cc1 (configuration not stated) | 3.3µM* | i | ? | ? | ? | -2%
O=C(CF)N(O)c1ccc(C=Cc2ccccc2)cc1 | 6.5µM* | i | -3% | i | 10µM* | -2%
Cc1ccc(NP(=O)(Oc2ccccc2)Oc2ccccc2)cc1 | 0% | i | -5% | i | 9%[1.84 µM] | -1%
CC(C)c1ccc(-n2c(O)c(/C=N/NC(=O)c3ccccc3O)c(=O)[nH]c2=S)cc1 | ? | i | 40µM* | ? | -4% | 1%
CC12CC[C@H]3[C@@H](CCC4(O)C[C@H](O)CCC34/C=N/NC(=O)c3ccccc3Cl)C1(O)CCC2C1=CC(=O)OC1 (some centres not stated) | 14% | i | 12% | i | -6% | -1%
C[C@]12CCC3C(CC[C@H]4C[C@H](O)CC[C@]34C)C1CC(=O)[C@@H]2O (some centres not stated) | 1% | i | -19% | i | -7% | -1%
C#CCN1CCN(c2cccc(C)c2)CC1 | . | . | 10% | . | . | .
O=C(Nc1ccccc1)C1=C[C@H](c2ccccc2)C[C@H](OCCCCO)O1 | 18µM* | ? | -13% | ? | 1% | 13%
Cc1nccc(N2CCN(C)C3(CCC(=O)N(C)CC3)C2)n1 (configuration not stated) | . | . | 14% | . | . | .
COC(=O)C1=C(c2ccc(OCc3ccccc3)cc2)C[C@@H]2CC[C@H]1N2C(=O)NCc1ccccc1OC | . | 21µM* | 0% | ? | . | 0%
c1ccc(N2CCN(c3ccccc3)CC2)cc1 | . | i | . | i | . | .
Cc1c2ccncc2c(C)c2c1[nH]c1ccccc12 | 5.8µM* | ? | -15% | 9.2µM* | 7.3µM* | -1%

Screening results as filed in PubChem BioAssay.
